This excerpt belongs to a sample that is enriched for hits.
NRP1-CendR mod – NRP-1/CendR interaction modulation. O14786. FAM-RPARPAR peptide binding to NRP-1, fluorescence polarization. inhibition, % at 25 µM. 360,000 tested, 0.85% active. AID 602438;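 active = inhibition or corrected inhibition above about 18%, plus a signal ratio from 0.5 to 1.5, limit read from the data, passing the limit was not always enough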
ALR H2O2 inh – blocks human ALR sulfhydryl oxidase activity; P55789; purified ALR, DTT oxidation, H2O2 HRP-luminol luminescence; inhibition, % (concentration not given with the values); 290,000 tested, 3.8% active; AID 485317;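 active = mean replicate inhibition above about 79%, with every replicate also reaching it, limit read from the data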
Target sequence (P55789 whole entry, looked up): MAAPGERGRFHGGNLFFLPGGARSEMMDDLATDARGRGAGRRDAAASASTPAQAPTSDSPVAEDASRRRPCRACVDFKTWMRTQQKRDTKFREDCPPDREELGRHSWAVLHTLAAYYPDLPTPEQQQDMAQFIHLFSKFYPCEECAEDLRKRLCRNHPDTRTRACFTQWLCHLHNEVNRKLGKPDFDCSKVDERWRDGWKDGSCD
PglD DTNB – inhibitors of Campylobacter jejuni PglD acetyltransferase; purified PglD enzyme, DTNB colorimetric CoA detection; 360,000 tested, 0.098% active; inhibition, % at 12.5 µM; in the data active = inhibition above about 16%, passing the limit was not always enough
ARNT-TACC3 inh – disruptors of human ARNT/TACC3 interaction; AlphaScreen His-ARNT PAS-B/GST-TACC3 binding, luminescence; TACC3 fragment carries E629A point mutation; 390,000 tested, 0.66% active; Q9Y6A5; AID 623870; inhibition, % at 9.99 µM;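 active = mean inhibition of replicates at least 50% and at least half of replicates each reaching 50%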;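 also: 0% = complete ARNT plus TACC3 wells and 100% = ARNT alone without TACC3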
PDI turbidity – inhibitors of human protein disulfide isomerase; P07237; PDI insulin aggregation turbidity, A650, 90 min; inhibition, % at 10 µM; 350,000 tested, 0.052% active; AID 588391;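 active = mean inhibition across replicates of 30% or more, whatever share of single replicates reach that level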
ERp5 block – blocks human ERp5 reductase activity on insulin | inhibition, % at 9.99 µM | 350,000 tested, 0.05% active | ERp5 insulin aggregation, absorbance 650 nm, 90 min;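 active = mean replicate inhibition above about 25%, with every replicate also reaching it, limit read from the data, passing the limit was not always enough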
Target sequence (Q15084 whole entry, looked up): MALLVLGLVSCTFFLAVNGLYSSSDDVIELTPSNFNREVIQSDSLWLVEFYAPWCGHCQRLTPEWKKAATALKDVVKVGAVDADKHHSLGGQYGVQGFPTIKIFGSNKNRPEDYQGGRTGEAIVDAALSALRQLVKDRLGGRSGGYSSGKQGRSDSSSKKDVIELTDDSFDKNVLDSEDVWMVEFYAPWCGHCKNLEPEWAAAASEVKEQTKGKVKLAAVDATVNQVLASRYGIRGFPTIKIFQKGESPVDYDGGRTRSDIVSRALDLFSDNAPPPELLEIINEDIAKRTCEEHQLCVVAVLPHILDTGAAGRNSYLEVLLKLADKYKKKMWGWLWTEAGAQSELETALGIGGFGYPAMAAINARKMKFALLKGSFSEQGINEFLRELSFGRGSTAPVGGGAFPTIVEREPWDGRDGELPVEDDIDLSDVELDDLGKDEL
Active calls of the source: *.

COC(=O)C(C)Sc1nnc(Cc2cc(=O)[nH]c(=O)[nH]2)n1-c1cc(C)ccc1C (stereo unspecified) was read as NRP1-CendR mod -4.4, ALR H2O2 inh 90.6*, PglD DTNB -6.1, ARNT-TACC3 inh -7.1, PDI turbidity 1.7 and ERp5 block -5.6.
Screening C[C@H](NC(=O)C[C@@H]1C=C[C@H](NC(=O)c2cccnc2)[C@@H](CO)O1)c1ccccc1 returned PglD DTNB -0.9, ARNT-TACC3 inh -0.3 and ERp5 block 4.9.
For CCCCC(=O)Nc1nnc(-c2ccco2)o1 the results were NRP1-CendR mod 5.4, ALR H2O2 inh -4.3, ARNT-TACC3 inh 14.9, PDI turbidity 6.5 and ERp5 block 1.8.
For CCN(CC)CCNc1nc(-c2ccc(OC)cc2)c(-c2ccc(OC)cc2)s1 the results were NRP1-CendR mod -6.2, ALR H2O2 inh 98.5*, ARNT-TACC3 inh 12.8, PDI turbidity 5.6 and ERp5 block 5.7.
O=C1CNC(=S)N1CCCn1ccnc1 was read as NRP1-CendR mod -4.9, ALR H2O2 inh 10.9, PglD DTNB -9.8, ARNT-TACC3 inh 60.1*, PDI turbidity -7.5 and ERp5 block 6.0.
For CCOc1ccc2nc(SCC(=O)Nc3ccc4c(c3)OCCO4)[nH]c2c1 the results were NRP1-CendR mod 9.4, ALR H2O2 inh -4.1, PglD DTNB -5.1, ARNT-TACC3 inh -18.7 and PDI turbidity -8.5.
Screening CCCOC(=O)C1=C(C)N(C)C(=O)NC1c1cc2c(cc1[N+](=O)[O-])OCO2 (stereo unspecified) returned NRP1-CendR mod 15.3, ALR H2O2 inh 11.8, PglD DTNB -3.1, ARNT-TACC3 inh -4.2, PDI turbidity 5.2 and ERp5 block 6.0.
For COc1cc([N+](=O)[O-])cc(/C=C2/SC(=S)N(Cc3ccccc3)C2=O)c1O the results were NRP1-CendR mod -155.9, ALR H2O2 inh 97.1*, PglD DTNB 1.5, ARNT-TACC3 inh 11.3, PDI turbidity 4.1 and ERp5 block -0.3.
For CCN1[C@@H]2Cn3c(ccc(-c4ccncc4)c3=O)[C@H]1[C@@H](C(=O)NCc1ccccc1)[C@@H]2CO the results were PglD DTNB 1.5, ARNT-TACC3 inh -33.0 and ERp5 block 3.1.
CCOc1ccccc1/C=N/NC(=O)CSc1n[nH]c(=O)[nH]c1=O was read as NRP1-CendR mod 1.0, ARNT-TACC3 inh -1.4, PDI turbidity -0.6 and ERp5 block 3.6.
`C[C@@H]1CN([C@H](C)CO)C(=O)c2cc(NC(=O)Nc3ccc4c(c3)OCO4)ccc2O[C@@H]1CN(C)S(=O)(=O)c1cccs1` gave PglD DTNB 4.1, ARNT-TACC3 inh 4.4 and ERp5 block 9.3.
Screening COc1ccc(-c2[nH]ncc2/C=N/NC(=O)c2cccc([N+](=O)[O-])c2)cc1OC returned NRP1-CendR mod -5.2, ALR H2O2 inh -0.4, ARNT-TACC3 inh 8.2, PDI turbidity -2.7 and ERp5 block 3.4.
`O=C(CSCc1ccccc1)N1CCN(c2ccccc2)CC1` gave NRP1-CendR mod 2.4, ALR H2O2 inh 98.2*, ARNT-TACC3 inh -6.6, PDI turbidity 3.5 and ERp5 block 2.5.
`O=C(CSc1nc2[nH]c(=O)cc(O)c2s1)Nc1cc(Cl)cc(Cl)c1` gave NRP1-CendR mod -9.8, ALR H2O2 inh 98.9*, PglD DTNB 9.0, ARNT-TACC3 inh -2.1, PDI turbidity -3.1 and ERp5 block -2.6.
`Cc1cccc(N2CCN(C(=O)CCCn3c(=O)[nH]c4ccsc4c3=O)CC2C)c1` (stereo unspecified) gave NRP1-CendR mod -1.8, ALR H2O2 inh 98.4*, PglD DTNB -0.4, ARNT-TACC3 inh 0.8, PDI turbidity -2.3 and ERp5 block 2.1.
`Cc1ccc(Cc2c(C3CCCCC3)nc3ccc(Br)cn23)cc1` gave NRP1-CendR mod -0.8, PglD DTNB -3.7 and ERp5 block -8.4.
COC(=O)C[C@@H]1C[C@@H]2c3cc(NS(C)(=O)=O)ccc3O[C@@H]2[C@H](CO)O1 was read as PglD DTNB -1.4, ARNT-TACC3 inh -3.6 and ERp5 block -0.2.
For Cc1ccc(S(=O)(=O)Nc2ccc3c(c2)C(=O)N([C@H](C)CO)C[C@H](C)[C@H](CN(C)S(=O)(=O)c2cccs2)OCCCC[C@H](C)O3)cc1 the results were PglD DTNB -48.4, ARNT-TACC3 inh -6.3 and ERp5 block -7.0.
`O=C1C(Nc2ccccc2)=CC(c2ccc(O)cc2)N1c1ccccc1` (stereo unspecified) gave NRP1-CendR mod 2.8, ALR H2O2 inh 31.6, ARNT-TACC3 inh 67.4*, PDI turbidity -2.3 and ERp5 block -1.2.
`CC(=O)/C(N=Nc1c(C)n(C)n(-c2ccccc2)c1=O)=C(\C)O` gave NRP1-CendR mod 11.3, ALR H2O2 inh 66.5, ARNT-TACC3 inh 34.6, PDI turbidity -1.4 and ERp5 block 5.0.
Screening CC1(C)Cc2nc(-c3ccccc3)nc(NNC(=O)c3ccco3)c2CO1 returned NRP1-CendR mod -3.5, ALR H2O2 inh 97.4*, PglD DTNB -6.7, ARNT-TACC3 inh -9.9, PDI turbidity 11.2 and ERp5 block 3.5.
`COCC#Cc1ccc([C@H]2[C@@H](CO)N3CCCCN(Cc4cccnc4)C[C@H]23)cc1` gave PglD DTNB 4.3, ARNT-TACC3 inh -0.8 and ERp5 block 3.9.
Screening Cc1noc(C)c1S(=O)(=O)Nc1ccc2c(c1)C(=O)N([C@@H](C)CO)C[C@@H](C)[C@@H](CN(C)Cc1ccc3c(c1)OCO3)O2 returned PglD DTNB 1.7, ARNT-TACC3 inh 7.3 and ERp5 block -5.5.
`O=C(NCC[C@@H]1CC[C@H](NS(=O)(=O)Cc2ccccc2)[C@H](CO)O1)C1CC1` gave PglD DTNB 2.4, ARNT-TACC3 inh -4.5 and ERp5 block 0.2.
Screening CC(C)NC(=O)Nc1ccc2c(c1)CC(=O)N([C@H](C)CO)C[C@@H](C)[C@H](CN(C)Cc1ccccc1)O2 returned PglD DTNB -2.1, ARNT-TACC3 inh -5.7 and ERp5 block 3.3.
`Nn1c(SCC(=O)Nc2ccc3c(c2)OCCO3)nnc(CCC(=O)O)c1=O` gave NRP1-CendR mod -2.6, ALR H2O2 inh 93.2*, PglD DTNB 5.1, ARNT-TACC3 inh -3.7, PDI turbidity -2.8 and ERp5 block 2.8.
For C[C@@H]1CN([C@@H](C)CO)C(=O)c2cccc(NC(=O)c3ccncc3)c2O[C@@H]1CN(C)S(C)(=O)=O the results were PglD DTNB -2.3, ARNT-TACC3 inh -3.9 and ERp5 block -6.0.
For CC(C)NC(=S)N/N=C/c1cccnc1 the results were NRP1-CendR mod 37.4*, ALR H2O2 inh 11.4, ARNT-TACC3 inh -3.0, PDI turbidity -1.4 and ERp5 block 4.8.
`O=C(NNC(=S)NCc1ccco1)c1ccc(Cl)s1` gave NRP1-CendR mod 7.7, ALR H2O2 inh 10.2, ARNT-TACC3 inh 1.7 and PDI turbidity -2.0.
